Reference: PubChem BioAssay AID1259374 (The Scripps Research Institute Molecular Screening Center, 2018)
Out of some 650,000 compounds screened, about 5,900 (0.91%) were called active. The sample as a whole holds a higher share of actives than the screen did. A number with no mark means an inactive call. Cut-off read from the data, not from the text of the source: active = inhibition above about 50%; inactive = the rest.

These compounds were tested against Microphthalmia-associated transcription factor (Homo sapiens) (UniProt O75030) (assay: MITF inhibitors, primary screen, biochemical, AlphaScreen, human (AID 1259374;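 note: 0% = vehicle wells with protein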)). Conditions: AlphaScreen MITF homodimerization, bead proximity signal; at 2.6 µM; hits give high values.
Microphthalmia-associated transcription factor (Homo sapiens), sequence (O75030 whole entry, looked up): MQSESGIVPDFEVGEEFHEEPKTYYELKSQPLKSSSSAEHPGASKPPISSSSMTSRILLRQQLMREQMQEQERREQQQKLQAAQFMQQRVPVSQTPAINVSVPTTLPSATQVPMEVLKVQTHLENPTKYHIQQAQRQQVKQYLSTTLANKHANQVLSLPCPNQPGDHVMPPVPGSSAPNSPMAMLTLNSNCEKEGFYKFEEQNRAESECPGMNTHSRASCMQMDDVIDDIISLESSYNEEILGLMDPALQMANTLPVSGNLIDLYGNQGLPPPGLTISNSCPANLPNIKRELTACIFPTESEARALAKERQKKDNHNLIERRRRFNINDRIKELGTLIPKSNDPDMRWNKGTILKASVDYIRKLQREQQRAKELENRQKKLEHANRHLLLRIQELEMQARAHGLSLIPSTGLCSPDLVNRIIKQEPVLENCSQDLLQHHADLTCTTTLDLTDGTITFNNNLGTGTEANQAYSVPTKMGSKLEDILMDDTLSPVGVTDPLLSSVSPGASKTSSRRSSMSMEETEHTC

Question: For C=CCN1C(=O)NC(=O)/C(=C/c2ccc3c(c2)OCO3)C1=O, which inhibition is on record?
Answer: The inhibition was 11.9%.

Question: With CCCC1=C(C(=O)OC)C2(C(=O)Nc3ccccc32)C(C(=O)OCC)=C(N)O1 (configuration not stated) as the compound, how does the inhibition read?
Answer: The inhibition was 12%.

Question: How did the inhibition turn out when CCOC(=O)C1=C(N)OC2=C(C(=O)CCC2)C12C(=O)Nc1ccc(Br)cc12 (configuration not stated) was run?
Answer: The inhibition was -1.67%.

Question: COc1cccc(CN2CCN(Cc3ccccc3F)CC2)c1 was tested. Which inhibition did it give?
Answer: The inhibition was 75.4% (active).

Question: For COc1ccccc1N1CCN(Cc2cccc(O)c2)CC1, which inhibition is on record?
Answer: Its inhibition is 24.7%.

Question: With N#CC1=C(N)Oc2c(c(=O)oc3ccccc23)C1c1ccc(OC(F)(F)F)cc1 (configuration not stated) as the compound, how does the inhibition read?
Answer: The inhibition was 2.42%.

Question: Which inhibition does the source give for CCN1CCN(Cc2ccc(F)cc2F)CC1 here?
Answer: The inhibition was 1.97%.

Question: With COc1ccc(CN2CCN(Cc3ccccc3)CC2)cc1C as the compound, how does the inhibition read?
Answer: The inhibition was 50.8% (active).

Question: For CC(C)(CNc1ccc([N+](=O)[O-])c2cccnc12)CNS(=O)(=O)c1ccc(Cl)cc1, which inhibition is on record?
Answer: The inhibition was 0.37%.

Question: How did the inhibition turn out when CCCC1(CCC)C(=O)NC(=Nc2ccc(OC)cc2)NC1=O was run?
Answer: The inhibition was -6.47%.

Question: Which inhibition does the source give for COc1ccc(CN2CCN(c3ccccc3F)CC2)c(O)c1 here?
Answer: The inhibition was 21.3%.

Question: How did the inhibition turn out when O=C1NC(=S)NC(=O)C1=Cc1ccc(-c2ccccc2)o1 was run?
Answer: The inhibition was 31.6%.

Question: Fc1ccccc1CN1CCN(Cc2ccccc2F)CC1 was tested. Which inhibition did it give?
Answer: The inhibition was 75.5% (active).

Question: C=CCN1C(=O)/C(=C\c2cccn2-c2cccc([N+](=O)[O-])c2)C(=O)NC1=S was tested. Which inhibition did it give?
Answer: The inhibition was 44.6%.

Question: For COc1ccccc1CN1CCN(c2ccc(F)cc2)CC1, which inhibition is on record?
Answer: The inhibition was 19.3%.

Question: For N#Cc1ccc(NC(=O)COc2cc(F)ccc2[N+](=O)[O-])cc1Cl, which inhibition is on record?
Answer: Its inhibition is 10.7%.

Question: With O=[N+]([O-])c1ccccc1CN1CCN(Cc2cccc(F)c2)CC1 as the compound, how does the inhibition read?
Answer: The inhibition was 51.4% (active).

Question: How did the inhibition turn out when FC1CC2C(Cl)C1NC2(C(F)(F)F)C(F)(F)F (configuration not stated) was run?
Answer: Its inhibition is -5.25%.

Question: How did the inhibition turn out when COc1ccc(NC(=O)CN(C)CC(=O)Nc2ccc(C#N)c(Cl)c2)cc1 was run?
Answer: The inhibition was 7.15%.

Question: How did the inhibition turn out when CCn1c(C(=O)O)c(CC(=O)N2CCN(Cc3ccccc3)CC2)c2ccccc21 was run?
Answer: Its inhibition is 3.77%.

Question: CN(CC#CC1CC2CCC1C2)C1CCCCC1 (configuration not stated) was tested. Which inhibition did it give?
Answer: Its inhibition is -0.53%.

Question: With CCOC(=O)C1C2NC(=S)NC1(C)Oc1c(OCC)cccc12 (configuration not stated) as the compound, how does the inhibition read?
Answer: The inhibition was -1.57%.

Question: How did the inhibition turn out when CCOC(=O)C1C2NC(=S)N(c3ccc(Cl)cc3)C1(C)Oc1ccccc12 (configuration not stated) was run?
Answer: Its inhibition is 10.8%.

Question: Which inhibition does the source give for CCOC(=O)C1=C(N)Oc2cc(C)n(CC)c(=O)c2C12C(=O)N(CC(C)C)c1ccccc12 (configuration not stated) here?
Answer: Its inhibition is 4.18%.

Question: With CCN1CCN(Cc2ccc(C(=O)OC)cc2)CC1 as the compound, how does the inhibition read?
Answer: Its inhibition is -13.2%.

Question: For CC[C@@H](C)C(=O)O[C@H]1[C@H](O)[C@H]2[C@@H](CN3C[C@@H](C)CC[C@H]3[C@@]2(C)O)[C@@H]2C[C@]34O[C@]5(O)[C@@H](OC(=O)C(C)(O)C(C)O)CC[C@@]3(C)[C@@H]5[C@@H](OC(C)=O)[C@@H](OC(C)=O)[C@H]4[C@@]21O (some centres not stated), which inhibition is on record?
Answer: Its inhibition is 23.5%.

Question: CCOC(=O)C1=C(c2ccccc2)OC(N)=C(C#N)C12C(=O)Nc1ccc(Br)cc12 (configuration not stated) was tested. Which inhibition did it give?
Answer: The inhibition was 2.49%.

Question: Which inhibition does the source give for N#CC1=C(N)Oc2c(c(=O)oc3ccccc23)C1c1ccc([N+](=O)[O-])s1 (configuration not stated) here?
Answer: The inhibition was 2.54%.

Question: With CCc1nc2ccccc2c(=O)n1-c1ccccc1 as the compound, how does the inhibition read?
Answer: Its inhibition is 10.7%.

Question: For CC(C)N1CCN(Cc2ccccc2)CC1, which inhibition is on record?
Answer: Its inhibition is 41%.

Question: CC(Cc1cccc(C(F)(F)F)c1)N1CCOCC1 (configuration not stated) was tested. Which inhibition did it give?
Answer: Its inhibition is 12.7%.

Question: With Cc1ccc(CN2CCN(Cc3ccccc3[N+](=O)[O-])CC2)cc1 as the compound, how does the inhibition read?
Answer: Its inhibition is 59.3% (active).

Question: Which inhibition does the source give for COc1ccc(CN2CCN(C(C)C)CC2)c(OC)c1OC here?
Answer: The inhibition was 68.1% (active).

Question: For COc1cccc(CN2CCN(C(=O)COc3ccccc3)CC2)c1OC, which inhibition is on record?
Answer: The inhibition was 43.9%.

Question: How did the inhibition turn out when CC(C)CCn1c(=O)c(C(=O)Nc2nc3ccc(F)cc3s2)c(O)c2ccccc21 was run?
Answer: Its inhibition is 9.2%.

Question: For Cn1c(SCCOC(N)=O)nnc1-c1ccc([N+](=O)[O-])cc1, which inhibition is on record?
Answer: Its inhibition is 5.78%.

Question: CN1CCN(Cc2ccc(F)cc2)CC1CCO (configuration not stated) was tested. Which inhibition did it give?
Answer: Its inhibition is -5.75%.

Question: Cn1ccnc1C1(O)CC2CCC(C1)N2CC(=O)N1CCc2ccccc2C1 (configuration not stated) was tested. Which inhibition did it give?
Answer: Its inhibition is 9.08%.

Question: With CC1CCCC(C)N1C(=O)CN1C2CCC1CC(O)(c1ccccn1)C2 (configuration not stated) as the compound, how does the inhibition read?
Answer: Its inhibition is 54.9% (active).

Question: How did the inhibition turn out when OC(CNC1CN2CCC1CC2)COc1cccc2ccccc12 (configuration not stated) was run?
Answer: The inhibition was 18.3%.

Question: How did the inhibition turn out when O=C1CN=C(c2ccc(Br)cc2)c2cc(Br)ccc2N1 was run?
Answer: Its inhibition is -2.48%.

Question: How did the inhibition turn out when CCOC(=O)C1C2NC(=S)N(CC)C1(C)Oc1ccc(Cl)cc12 (configuration not stated) was run?
Answer: The inhibition was 65.6% (active).

Question: For COc1ccc(CN2CCN(c3ccccc3F)CC2)c(OC)c1, which inhibition is on record?
Answer: Its inhibition is 14%.

Question: How did the inhibition turn out when O=C(CN1C2CCC1CC(O)(c1ccccn1)C2)N1c2ccccc2Sc2ccccc21 (configuration not stated) was run?
Answer: Its inhibition is 44.9%.

Question: Which inhibition does the source give for CN1C(=O)C(=Cc2cn(CC(=O)NCc3ccco3)c3ccccc23)C(=O)N(C)C1=O here?
Answer: Its inhibition is 0.24%.

Question: Which inhibition does the source give for CCC(C)N1CCN(Cc2cccc(OC)c2)CC1 (configuration not stated) here?
Answer: The inhibition was 63.5% (active).

Question: Which inhibition does the source give for CCC(CC)N1CCN(Cc2ccc(F)cc2)CC1 here?
Answer: Its inhibition is 70.5% (active).

Question: Which inhibition does the source give for Cc1nc2ccccc2c(=O)n1-c1cccc(Cl)c1 here?
Answer: The inhibition was 22.4%.

Question: Which inhibition does the source give for CN1CCC(N(C)c2ncnc3scc(-c4ccc(Cl)cc4)c23)CC1 here?
Answer: The inhibition was 51.4% (active).

Question: CC(Cc1ccccc1)NC(=O)/C=C/c1ccco1 (configuration not stated) was tested. Which inhibition did it give?
Answer: The inhibition was 7.08%.

Question: CS(=O)(=O)c1ccc(CC(=O)N2CCN(C(c3ccccc3)c3ccccc3)CC2)cc1 was tested. Which inhibition did it give?
Answer: The inhibition was 7.6%.

Question: With Cc1ccc(C(O)(C(=O)NNc2cc(Cl)ccc2Cl)c2ccc(C)cc2)cc1 as the compound, how does the inhibition read?
Answer: Its inhibition is 8.08%.

Question: With COc1cccc(CN2CCN(Cc3ccccc3OC)CC2)c1 as the compound, how does the inhibition read?
Answer: The inhibition was 7.82%.

Question: CCn1c(=O)n(CC2CS2)c2ccccc21 (configuration not stated) was tested. Which inhibition did it give?
Answer: The inhibition was -0.54%.

Question: With Fc1ccc(N2CCN(Cc3ccccc3F)CC2)cc1 as the compound, how does the inhibition read?
Answer: The inhibition was 12.7%.

Question: With O=[N+]([O-])c1ccc(O)c(CN2CCN(c3ccccc3)CC2)c1 as the compound, how does the inhibition read?
Answer: Its inhibition is 9.43%.

Question: O=[N+]([O-])c1ccc(N2CCc3ccccc3C2)c2ccncc12 was tested. Which inhibition did it give?
Answer: The inhibition was 5.66%.
